# In article PMC11062922 (Nature Chemical Biology, 2023):
# Like-named read-outs stand apart in the source and are kept apart here.
# Tests used:
# [1] = tested on: PLK4; conditions: read-out: apparent Kd, n = 1
# [2] = tested on: PRKAA2; conditions: read-out: apparent Kd, n = 1
# [3] = compound concentrations:100 nM and 1000 nM (sheet 'Lestaurtinib' of Supplementary Table 1),run:Lestaurtinib_02422_R3,Plate:MR006
# [4] = compound concentrations:100 nM and 1000 nM (sheet 'Lestaurtinib' of Supplementary Table 1),run:Lestaurtinib_02437_R2,Plate:MR007
# [5] = compound concentrations:100 nM and 1000 nM (sheet 'Lestaurtinib' of Supplementary Table 1),run:Lestaurtinib_02437_R3,Plate:MR007
# [6] = compound concentrations:100 nM and 1000 nM (sheet 'Lestaurtinib' of Supplementary Table 1),run:Lestaurtinib_02443_R3,Plate:MR009
# [7] = compound concentrations:100 nM and 1000 nM (sheet 'Lestaurtinib' of Supplementary Table 1),run:Lestaurtinib_02473_R3,Plate:MR010
# [8] = compound concentrations:100 nM and 1000 nM (sheet 'Lestaurtinib' of Supplementary Table 1),run:Lestaurtinib_02482_R2,Plate:MR011
# [9] = compound concentrations:100 nM and 1000 nM (sheet 'Lestaurtinib' of Supplementary Table 1),run:Lestaurtinib_02487_R1,Plate:MR012
# [10] = compound concentrations:100 nM and 1000 nM (sheet 'Lestaurtinib' of Supplementary Table 1),run:Lestaurtinib_02487_R3,Plate:MR012
# [11] = compound concentrations:100 nM and 1000 nM (sheet 'Lestaurtinib' of Supplementary Table 1),run:Lestaurtinib_02496_R1,Plate:MR013
substance,measurement,setting,value
Lestaurtinib,potency estimated from few doses,"[1]; compound concentrations:100 nM and 1000 nM (sheet 'Lestaurtinib' of Supplementary Table 1),run:Lestaurtinib_02422_R1,Plate:MR006",56.6 nM
same,potency estimated from few doses,[1]; [3],60.8 nM
same,potency estimated from few doses,"[1]; compound concentrations:100 nM and 1000 nM (sheet 'Lestaurtinib' of Supplementary Table 1),run:Lestaurtinib_02437_R1,Plate:MR007",58.1 nM
same,potency estimated from few doses,[1]; [4],61.6 nM
same,potency estimated from few doses,[1]; [5],41 nM
same,potency estimated from few doses,"[1]; compound concentrations:100 nM and 1000 nM (sheet 'Lestaurtinib' of Supplementary Table 1),run:Lestaurtinib_02438_R2,Plate:MR008",70.6 nM
same,potency estimated from few doses,"[1]; compound concentrations:100 nM and 1000 nM (sheet 'Lestaurtinib' of Supplementary Table 1),run:Lestaurtinib_02438_R3,Plate:MR008",67.9 nM
same,potency estimated from few doses,"[1]; compound concentrations:100 nM and 1000 nM (sheet 'Lestaurtinib' of Supplementary Table 1),run:Lestaurtinib_02443_R1,Plate:MR009",70.3 nM
same,potency estimated from few doses,"[1]; compound concentrations:100 nM and 1000 nM (sheet 'Lestaurtinib' of Supplementary Table 1),run:Lestaurtinib_02443_R2,Plate:MR009",81 nM
same,potency estimated from few doses,[1]; [6],62.6 nM
same,potency estimated from few doses,[1]; [7],43.1 nM
same,potency estimated from few doses,[1]; [8],113 nM
same,potency estimated from few doses,[1]; [9],79.1 nM
same,potency estimated from few doses,[1]; [10],83.9 nM
same,potency estimated from few doses,[1]; [11],78.2 nM
same,potency estimated from few doses,"[1]; compound concentrations:100 nM and 1000 nM (sheet 'Lestaurtinib' of Supplementary Table 1),run:Lestaurtinib_02496_R2,Plate:MR013",94.1 nM
same,potency estimated from few doses,"[1]; compound concentrations:100 nM and 1000 nM (sheet 'Lestaurtinib' of Supplementary Table 1),run:Lestaurtinib_02496_R3,Plate:MR013",53.6 nM
same,potency estimated from few doses,"[1]; compound concentrations:100 nM and 1000 nM (sheet 'Lestaurtinib' of Supplementary Table 1),run:Lestaurtinib_02566_R2,Plate:MR014",56 nM
same,potency estimated from few doses,"[1]; compound concentrations:100 nM and 1000 nM (sheet 'Lestaurtinib' of Supplementary Table 1),run:Lestaurtinib_02566_R3,Plate:MR014",92.7 nM
same,potency estimated from few doses,"[1]; compound concentrations:100 nM and 1000 nM (sheet 'Lestaurtinib' of Supplementary Table 1),run:Lestaurtinib_02572_R1,Plate:MR015",50.1 nM
same,potency estimated from few doses,"[1]; compound concentrations:100 nM and 1000 nM (sheet 'Lestaurtinib' of Supplementary Table 1),run:Lestaurtinib_02572_R2,Plate:MR015",77.6 nM
same,potency estimated from few doses,"[1]; compound concentrations:100 nM and 1000 nM (sheet 'Lestaurtinib' of Supplementary Table 1),run:Lestaurtinib_02577_R1,Plate:MR016",55.9 nM
same,potency estimated from few doses,"[1]; compound concentrations:100 nM and 1000 nM (sheet 'Lestaurtinib' of Supplementary Table 1),run:Lestaurtinib_02577_R3,Plate:MR016",35.1 nM
same,potency estimated from few doses,"[1]; compound concentrations:100 nM and 1000 nM (sheet 'Lestaurtinib' of Supplementary Table 1),run:Lestaurtinib_02584_R1,Plate:MR017",56.6 nM
same,potency estimated from few doses,"[1]; compound concentrations:100 nM and 1000 nM (sheet 'Lestaurtinib' of Supplementary Table 1),run:Lestaurtinib_02584_R2,Plate:MR017",79.8 nM
same,potency estimated from few doses,"[1]; compound concentrations:100 nM and 1000 nM (sheet 'Lestaurtinib' of Supplementary Table 1),run:Lestaurtinib_02584_R3,Plate:MR017",76.3 nM
same,potency estimated from few doses,"[1]; compound concentrations:100 nM and 1000 nM (sheet 'Lestaurtinib' of Supplementary Table 1),run:Lestaurtinib_02601_R3,Plate:MR018",59.1 nM
same,potency estimated from few doses,"[1]; compound concentrations:100 nM and 1000 nM (sheet 'Lestaurtinib' of Supplementary Table 1),run:Lestaurtinib_02606_R2,Plate:MR019",68.7 nM
same,potency estimated from few doses,"[1]; compound concentrations:100 nM and 1000 nM (sheet 'Lestaurtinib' of Supplementary Table 1),run:Lestaurtinib_02606_R3,Plate:MR019",58 nM
same,potency estimated from few doses,"[1]; compound concentrations:100 nM and 1000 nM (sheet 'Lestaurtinib' of Supplementary Table 1),run:Lestaurtinib_02624_R1,Plate:MR020",169 nM
same,potency estimated from few doses,"[1]; compound concentrations:100 nM and 1000 nM (sheet 'Lestaurtinib' of Supplementary Table 1),run:Lestaurtinib_02624_R3,Plate:MR020",47.2 nM
same,potency estimated from few doses,"[1]; compound concentrations:100 nM and 1000 nM (sheet 'Lestaurtinib' of Supplementary Table 1),run:Lestaurtinib_02724_R1,Plate:MR021",70.6 nM
same,potency estimated from few doses,"[1]; compound concentrations:100 nM and 1000 nM (sheet 'Lestaurtinib' of Supplementary Table 1),run:Lestaurtinib_02724_R2,Plate:MR021",57.7 nM
same,potency estimated from few doses,"[1]; compound concentrations:100 nM and 1000 nM (sheet 'Lestaurtinib' of Supplementary Table 1),run:Lestaurtinib_02724_R3,Plate:MR021",86.8 nM
same,potency estimated from few doses,"[1]; compound concentrations:100 nM and 1000 nM (sheet 'Lestaurtinib' of Supplementary Table 1),run:Lestaurtinib_02741_R1,Plate:MR023",235 nM
same,potency estimated from few doses,"[1]; compound concentrations:100 nM and 1000 nM (sheet 'Lestaurtinib' of Supplementary Table 1),run:Lestaurtinib_02741_R2,Plate:MR023",213 nM
same,potency estimated from few doses,"[1]; compound concentrations:100 nM and 1000 nM (sheet 'Lestaurtinib' of Supplementary Table 1),run:Lestaurtinib_02741_R3,Plate:MR023",215 nM
same,potency estimated from few doses,"[1]; compound concentrations:100 nM and 1000 nM (sheet 'Lestaurtinib' of Supplementary Table 1),run:Lestaurtinib_02748_R2,Plate:MR024",80.7 nM
same,potency estimated from few doses,"[1]; compound concentrations:100 nM and 1000 nM (sheet 'Lestaurtinib' of Supplementary Table 1),run:Lestaurtinib_02752_R1,Plate:MR025",93.7 nM
same,potency estimated from few doses,"[1]; compound concentrations:100 nM and 1000 nM (sheet 'Lestaurtinib' of Supplementary Table 1),run:Lestaurtinib_02752_R2,Plate:MR025",68.6 nM
same,potency estimated from few doses,"[1]; compound concentrations:100 nM and 1000 nM (sheet 'Lestaurtinib' of Supplementary Table 1),run:Lestaurtinib_02765_R1,Plate:MR026",165 nM
same,potency estimated from few doses,"[1]; compound concentrations:100 nM and 1000 nM (sheet 'Lestaurtinib' of Supplementary Table 1),run:Lestaurtinib_02766_R1,Plate:MR027",56.5 nM
same,potency estimated from few doses,"[1]; compound concentrations:100 nM and 1000 nM (sheet 'Lestaurtinib' of Supplementary Table 1),run:Lestaurtinib_02768_R1,Plate:MR028",51.6 nM
same,potency estimated from few doses,"[1]; compound concentrations:100 nM and 1000 nM (sheet 'Lestaurtinib' of Supplementary Table 1),run:Lestaurtinib_02768_R2,Plate:MR028",61.6 nM
same,potency estimated from few doses,"[1]; compound concentrations:100 nM and 1000 nM (sheet 'Lestaurtinib' of Supplementary Table 1),run:Lestaurtinib_02768_R3,Plate:MR028",74.4 nM
same,potency estimated from few doses,"[1]; compound concentrations:100 nM and 1000 nM (sheet 'Lestaurtinib' of Supplementary Table 1),run:Lestaurtinib_02795_R1,Plate:MR022",55.3 nM
same,potency estimated from few doses,"[1]; compound concentrations:100 nM and 1000 nM (sheet 'Lestaurtinib' of Supplementary Table 1),run:Lestaurtinib_02795_R2,Plate:MR022",63.4 nM
same,potency estimated from few doses,"[1]; compound concentrations:100 nM and 1000 nM (sheet 'Lestaurtinib' of Supplementary Table 1),run:Lestaurtinib_02802_R1,Plate:MR029",73 nM
same,potency estimated from few doses,"[1]; compound concentrations:100 nM and 1000 nM (sheet 'Lestaurtinib' of Supplementary Table 1),run:Lestaurtinib_02802_R2,Plate:MR029",83.4 nM
same,potency estimated from few doses,"[1]; compound concentrations:100 nM and 1000 nM (sheet 'Lestaurtinib' of Supplementary Table 1),run:Lestaurtinib_02802_R3,Plate:MR029",32.3 nM
same,potency estimated from few doses,"[1]; compound concentrations:100 nM and 1000 nM (sheet 'Lestaurtinib' of Supplementary Table 1),run:Lestaurtinib_02896_R1,Plate:MR030",78.3 nM
same,potency estimated from few doses,"[1]; compound concentrations:100 nM and 1000 nM (sheet 'Lestaurtinib' of Supplementary Table 1),run:Lestaurtinib_02896_R3,Plate:MR030",80.6 nM
same,potency estimated from few doses,"[1]; compound concentrations:100 nM and 1000 nM (sheet 'Lestaurtinib' of Supplementary Table 1),run:Lestaurtinib_03172_R1,Plate:MR031",67.3 nM
same,potency estimated from few doses,"[1]; compound concentrations:100 nM and 1000 nM (sheet 'Lestaurtinib' of Supplementary Table 1),run:Lestaurtinib_03172_R3,Plate:MR031",72.8 nM
same,potency estimated from few doses,"[1]; compound concentrations:100 nM and 1000 nM (sheet 'Lestaurtinib' of Supplementary Table 1),run:Lestaurtinib_03252_R1,Plate:MR032",64.8 nM
same,potency estimated from few doses,"[1]; compound concentrations:100 nM and 1000 nM (sheet 'Lestaurtinib' of Supplementary Table 1),run:Lestaurtinib_03252_R2,Plate:MR032",23.9 nM
same,potency estimated from few doses,"[1]; compound concentrations:100 nM and 1000 nM (sheet 'Lestaurtinib' of Supplementary Table 1),run:Lestaurtinib_03260_R2,Plate:MR033",63.7 nM
same,potency estimated from few doses,"[1]; compound concentrations:100 nM and 1000 nM (sheet 'Lestaurtinib' of Supplementary Table 1),run:Lestaurtinib_03260_R3,Plate:MR033",78.5 nM
same,potency estimated from few doses,"[2]; compound concentrations:100 nM and 1000 nM (sheet 'Lestaurtinib' of Supplementary Table 1),run:Lestaurtinib_02339_R1,Plate:MR001",963 nM
same,potency estimated from few doses,"[2]; compound concentrations:100 nM and 1000 nM (sheet 'Lestaurtinib' of Supplementary Table 1),run:Lestaurtinib_02339_R3,Plate:MR001",953 nM
same,potency estimated from few doses,"[2]; compound concentrations:100 nM and 1000 nM (sheet 'Lestaurtinib' of Supplementary Table 1),run:Lestaurtinib_02364_R1,Plate:MR002",713 nM
same,potency estimated from few doses,"[2]; compound concentrations:100 nM and 1000 nM (sheet 'Lestaurtinib' of Supplementary Table 1),run:Lestaurtinib_02364_R2,Plate:MR002",541 nM
same,potency estimated from few doses,"[2]; compound concentrations:100 nM and 1000 nM (sheet 'Lestaurtinib' of Supplementary Table 1),run:Lestaurtinib_02364_R3,Plate:MR002",553 nM
same,potency estimated from few doses,"[2]; compound concentrations:100 nM and 1000 nM (sheet 'Lestaurtinib' of Supplementary Table 1),run:Lestaurtinib_02367_R1,Plate:MR003",1320 nM
same,potency estimated from few doses,"[2]; compound concentrations:100 nM and 1000 nM (sheet 'Lestaurtinib' of Supplementary Table 1),run:Lestaurtinib_02367_R3,Plate:MR003",892 nM
same,potency estimated from few doses,"[2]; compound concentrations:100 nM and 1000 nM (sheet 'Lestaurtinib' of Supplementary Table 1),run:Lestaurtinib_02381_R1,Plate:MR004",1400 nM
same,potency estimated from few doses,"[2]; compound concentrations:100 nM and 1000 nM (sheet 'Lestaurtinib' of Supplementary Table 1),run:Lestaurtinib_02381_R2,Plate:MR004",954 nM
same,potency estimated from few doses,"[2]; compound concentrations:100 nM and 1000 nM (sheet 'Lestaurtinib' of Supplementary Table 1),run:Lestaurtinib_02381_R3,Plate:MR004",761 nM
same,potency estimated from few doses,"[2]; compound concentrations:100 nM and 1000 nM (sheet 'Lestaurtinib' of Supplementary Table 1),run:Lestaurtinib_02407_R1,Plate:MR005",755 nM
same,potency estimated from few doses,"[2]; compound concentrations:100 nM and 1000 nM (sheet 'Lestaurtinib' of Supplementary Table 1),run:Lestaurtinib_02407_R3,Plate:MR005",722 nM
same,potency estimated from few doses,[2]; [3],74.8 nM
same,potency estimated from few doses,[2]; [4],616 nM
same,potency estimated from few doses,[2]; [5],56.5 nM
same,potency estimated from few doses,"[2]; compound concentrations:100 nM and 1000 nM (sheet 'Lestaurtinib' of Supplementary Table 1),run:Lestaurtinib_02438_R1,Plate:MR008",857 nM
same,potency estimated from few doses,[2]; [6],792 nM
same,potency estimated from few doses,"[2]; compound concentrations:100 nM and 1000 nM (sheet 'Lestaurtinib' of Supplementary Table 1),run:Lestaurtinib_02473_R1,Plate:MR010",730 nM
same,potency estimated from few doses,"[2]; compound concentrations:100 nM and 1000 nM (sheet 'Lestaurtinib' of Supplementary Table 1),run:Lestaurtinib_02473_R2,Plate:MR010",941 nM
same,potency estimated from few doses,[2]; [7],799 nM
same,potency estimated from few doses,"[2]; compound concentrations:100 nM and 1000 nM (sheet 'Lestaurtinib' of Supplementary Table 1),run:Lestaurtinib_02482_R1,Plate:MR011",788 nM
same,potency estimated from few doses,[2]; [8],508 nM
same,potency estimated from few doses,"[2]; compound concentrations:100 nM and 1000 nM (sheet 'Lestaurtinib' of Supplementary Table 1),run:Lestaurtinib_02482_R3,Plate:MR011",568 nM
same,potency estimated from few doses,[2]; [9],422 nM
same,potency estimated from few doses,[2]; [10],679 nM
same,potency estimated from few doses,[2]; [11],702 nM
